# Source: PubChem BioAssay
# HepG2 tox = kills HepG2 cells in TGF-b inhibitor counter-screen; HepG2 CAGA-GFP viability, ATP luminescence, 18 h; AID 588856; Potency, µM (highest dose often 46.1 µM), for inactives: top-dose activity change, negative = cytotoxicity, hits mostly cytotoxic; hit rate 0.76% among 410,000
#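 HepG2 CAGA-GFP cells (1000/well, DMEM with 1% FBS) received compound, then TGF-beta at 500 pg/mL final, and were incubated 18 hours at 37 degrees C. Viability was read by CellTiter-Glo luminescence. Media-only wells were set as complete cell-killing and DMSO as no toxicity.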
# TGFb inhibitor = inhibitors of TGF-b signaling; HepG2 CAGA-GFP TGF-b/SMAD3 reporter, GFP fluorescence, 18 h; TGF-beta stimulated, 500 pg/mL final; Potency, µM (top dose mostly 46.1 µM), for inactives: at the highest dose activity, negative = inhibition, actives largely listed as inhibitors; hit rate 1.2% among 410,000; further: on the % scale 0 is the no-effect control and ±100 the full control effect; nearly all actives have a fitted effect of over 65% in size
#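 TGF-beta reporter screen: HEPG2 CAGA-GFP, 1% FBS, 500 pg/mL TGF-beta final, 18 h; per-cell GFP summed per well; curves fitted and categorized by class.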
# HT1080 IDH1KD tx = kills HT-1080 cells with IDH1 knockdown | hit rate 2% among 360,000 | Potency, µM (doses to about 46.1 µM), for the others: at the highest dose activity, negative = toxicity, hits mostly cytotoxic | HT-1080 IDH1 knockdown viability, ATP luminescence, 48 h | AID 686971;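 further: 0% = DMSO wells and -100% = cell-free medium wells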
#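 Using the IDH1-knockdown HT-1080 line run in the same batch and compound series as the NT line, viability after 48 h at 37 °C was determined by CellTiter-Glo luminescence and expressed as % activity.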
# KB-3-1 cytotox = KB-3-1 parental cell cytotoxicity. KB-3-1 viability, CellTiter-Glo ATP luminescence, 72 h. Potency, µM (series often up to 46.1 µM), actives largely listed as cytotoxic. hit rate 1.4% among 400,000; further: on the % scale 0 is the no-effect control and ±100 the full control effect; nearly all actives have a fitted effect of over 60% in size
#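 KB-3-1 cells, DMEM (no phenol red) + 10% FBS; compound by pin transfer, 72 h, 37 °C. Readout: CellTiter-Glo luminescence after 10 min. Data normalized, curve-fitted.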
# HT1080-NT tox = kills 2HG-producing HT-1080-NT fibrosarcoma cells. Potency, µM (doses to about 46.1 µM), for inactives: at the top dose activity, negative = less viability, hits mostly cytotoxic. AID 686970. hit rate 1.6% among 360,000. HT-1080-NT fibrosarcoma viability, CellTiter-Glo ATP luminescence, 48 h;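 further: NT is the 2HG producing partner of a matched IDH1 knockdown line; 0% = DMSO-treated cells and -100% = media-only wells without cells; nearly all actives have a fitted effect of over 55% in size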
#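 HT-1080-NT fibrosarcoma cells (2HG-overproducing), 750 cells/well in RPMI with 5% FBS, dosed after 2 h and incubated 48 h at 37C. CellTiter-Glo luminescence normalized to DMSO and no-cell wells; concentration-response curves fitted and classed.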
# KB-V1 MDR tox = kills drug-selected multidrug resistant KB-V1 cells. hit rate 3.4% among 400,000. Potency, µM (titrated, usually from 46.1 µM), actives largely listed as cytotoxic. KB-V1 MDR cells viability, CellTiter-Glo, 72 h; further: on the % scale 0 is the no-effect control and ±100 the full control effect; nearly all actives have a fitted effect of over 60% in size
#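 KB-V1, DMEM (no phenol red) + 10% FBS; cpd pin-transferred, titration series; 72 h, 37 degrees C; CellTiter-Glo, luminescence. Data normalized, curve-fit.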
# * = called active by the depositor; i = inactive; ? = inconclusive; . = not tested or not shown. Compounds with a hit are over-represented: about 6.6% of the library has one in this group of screens. The call rests on the fitted dose curve; in most records, active means well fitted curve in the direction sought with a large enough effect; inconclusive means small, poorly fitted or top-dose-only effect, or another doubt; inactive means no such curve, though single readings can be large; an effect the other way counts as inactive or inconclusive. Potency means the concentration at half of the fitted maximal effect.
SMILES,HepG2 tox,TGFb inhibitor,HT1080 IDH1KD tx,KB-3-1 cytotox,HT1080-NT tox,KB-V1 MDR tox
COc1ccccc1-c1nnc(SCC(=O)c2c(N)n(C3CC3)c(=O)[nH]c2=O)o1,2%,8%,-5%,i,-2%,i
CCOC(=O)N1CCc2c(sc3c2c(=O)n(-c2ccc(CC)cc2)c(=O)n3Cc2ccc(F)cc2Cl)C1,6%,0%,.,.,.,.
O=C(NCc1ccco1)c1cccnc1Cl,-7%,-27%,6%,i,-1%,i
Cc1ccc(N2CC(NC(=O)C3CC3)CC2=O)cc1C (stereo not given),0%,-3%,.,.,.,.
COCCCn1c(=O)c2sccc2n2c(CCCC(=O)Nc3cccc(C(F)(F)F)c3)nnc12,-23%,?,.,.,.,.
CCOc1ccc(CNC(=O)c2ccc(Sc3ccc(C)cc3)c(NC(C)=O)c2)cc1OC,1%,?,-8%,i,-2%,i
C/C=C/COC(=O)c1[nH]c2c(c1C)C(=O)CC(c1ccc(N(C)C)cc1)C2 (stereo not given),-23%,-7%,-27%,?,-18%,?
CCN1CCN(Cc2c(O)ccc3c(C)c(-c4ccc(OC)cc4)c(=O)oc23)CC1,-11%,?,.,i,.,i
Fc1ccc(Cc2nnc(-c3cccs3)o2)cc1,-1%,0%,10%,i,0%,i
CCc1ccc(C(=O)NN(C(=O)c2ccc(CC)cc2)C(C)(C)C)cc1,-5%,0%,-1%,?,3%,7.3µM*
O=C(NCc1ccccc1)C(c1ccc(C(F)(F)F)cc1)N1CCN(CCN2CCOCC2)CC1 (stereo not given),.,.,-3%,i,-12%,i
CCOc1cccc2sc(N(Cc3cccnc3)C(=O)C3CCCCC3)nc12,-21%,?,.,i,.,i
CC(=O)c1ccc(NC(=O)Cn2c(-n3nc(C)cc3C)nc(C)c(C)c2=O)cc1,-5%,2%,.,.,.,.
CCCCOc1ccc(C(O)(CCC)CCN2CCOCC2)cc1 (stereo not given),-25%,?,-25%,23µM*,-8%,10µM*
O=S(=O)(CCSc1nc2ccccc2s1)c1nc2ccccc2s1,-96%,?,21µM*,?,21µM*,?
CC(C)(C)c1ccc(NC(=O)COC(=O)c2ccc(NS(=O)(=O)c3ccc(F)c(F)c3)cc2)cc1,-46%,14µM*,-15%,i,0%,?
O=C1C=CC(=O)N1Cc1ccccc1,-78%,?,18µM*,?,2.6µM*,i
CCN(CC)c1ccc(/C=N/NC(=S)NCc2ccco2)cc1,4%,?,?,18µM*,?,?
COc1ccc(C(CNC(=O)CNC(=O)c2ccccc2Cl)N2CCCC2)cc1 (stereo not given),0%,1%,6%,i,1%,i
CCCn1c(SCC(=O)Nc2ccc3c(c2)OCO3)nc2c1c(=O)n(C)c(=O)n2C,-2%,-9%,-10%,i,-12%,?
CCN1C(=O)c2ccccc2S(=O)(=O)c2ccc(C(=O)NCc3ccccc3Cl)cc21,-24%,-24%,.,i,.,i
COc1ccc(OC)c(N(CC(=O)NCc2ccccc2)S(=O)(=O)c2ccccc2)c1,-5%,6%,.,i,.,i
CCc1nc2oc3ccccc3c(=O)c2c(=O)n1-c1ccccc1,-20%,17%,?,i,?,15µM*
c1ccc(Cc2nnc(Sc3ccccc3)c3ccccc23)cc1,20µM*,?,11µM*,i,?,i
Cc1ccccc1OCCCn1c(-c2ccc(Cl)cc2)nc2ccccc2c1=O,-12%,-4%,.,i,.,i
